Experimental findings from the antibiotic and cytotoxicity screens of Wong et al. (2023) are described below.

Among all 39,000 compounds or so, about 500 (1.3%) were called active. The entries come from a sample that favours actives as a whole.

In this assay the test system is S. aureus RN4220. Nature of the assay: growth inhibition call (relative growth <= 0.2). The note with it: 50 µM.
`C=CC1=C(C(=O)O)N2C(=O)C(NC(=O)C(=NOCC(=O)O)c3csc(N)n3)C2SC1` (stereo unspecified): the growth inhibition call was “inactive”.

On to `O=C1CCOC1`, for which the growth inhibition call is “inactive”.

For the compound `C=CC[C@@H](CC(=O)NCCO)C(=O)NC[C@H](OC(=O)[C@@H](CC=C)CC(=O)OC(C)(C)C)c1ccccc1`, the growth inhibition call is “inactive”.

On to `C=CC[C@H](CC(=O)NCCO)C(=O)N[C@H](COC(=O)[C@@H](CC=C)CC(=O)OC(C)(C)C)Cc1ccccc1`, for which the growth inhibition call was “inactive”.

In the case of `CCn1cc(C(=O)O)c(=O)c2cc(F)c(N3CCN(C(=S)Nc4cc(C(F)(F)F)ccc4Cl)CC3)cc21`, the growth inhibition call is “inactive”.

On to `COc1ccc(NC(=O)N(C)C[C@H]2Oc3c(NC(=O)c4cnccn4)cccc3C(=O)N([C@@H](C)CO)C[C@@H]2C)cc1`, for which the growth inhibition call is “inactive”.

`O=C(C[C@@H]1CC[C@H]2[C@@H](COC[C@H](O)CN2C(=O)Nc2ccc(Cl)c(Cl)c2)O1)NCc1ccc(Cl)c(Cl)c1`: the growth inhibition call is “active”.

On to `Cc1ccc(N(c2ccc(C)cc2)c2cccnc2)cc1`, for which the growth inhibition call was “active”.

With `C[C@H](CO)N1C[C@H](C)[C@@H](CN(C)C(=O)Nc2ccc3c(c2)OCO3)OCCCC[C@H](C)Oc2ccc(NC(=O)Nc3ccc(F)cc3)cc2C1=O`, the growth inhibition call is “inactive”.

Consider `N=C(N)c1ccc(C(N)=O)cc1`, for which the growth inhibition call is “inactive”.

Take `COc1c(N2CC3CCCNC3C2)c(F)cc2c(=O)c(C(=O)O)cn(C3CC3)c12.Cl` (stereo unspecified): the growth inhibition call is “active”.

In the case of `CON=C(C(=O)N[C@@H]1C(=O)N2C(C(=O)O)=C(CSc3nc(=O)c(O)nn3C)CS[C@H]12)c1csc(N)n1`, the growth inhibition call was “active”.

Consider `C=CC1=C(C(=O)O)N2C(=O)[C@@H](NC(=O)/C(=N/O)c3csc(N)n3)[C@H]2SC1`, for which the growth inhibition call was “active”.

For the compound `COc1ccc(S(=O)(=O)Nc2ccc3c(c2)C(=O)N([C@@H](C)CO)C[C@H](C)[C@@H](CN(C)S(C)(=O)=O)OCCCC[C@@H](C)O3)cc1`, the growth inhibition call is “inactive”.

As for `COc1ccc(C)cc1S(=O)(=O)NCCO`, the growth inhibition call is “inactive”.

Take `C[C@H](O)C#Cc1cnc2c(c1)C(=O)N([C@@H](C)CO)C[C@H](C)[C@@H](CN(C)Cc1cncnc1)O2`: the growth inhibition call is “inactive”.

`CCCCC(=O)c1ccc(O)cc1`: the growth inhibition call was “inactive”.

Regarding `O=C(C[C@H]1C=C[C@H](NC(=O)c2cccc(F)c2)[C@@H](CO)O1)NCCN1CCCC1`, the growth inhibition call was “inactive”.

For `C[C@@H]1CCCCO[C@@H](CN(C)C(=O)c2ccccc2)[C@H](C)CN([C@@H](C)CO)C(=O)c2cc(NC(=O)Nc3cccc4ccccc34)ccc2O1`, the growth inhibition call is “inactive”.

For the compound `COc1ccc2c3c([nH]c2c1)[C@H](CO)N(Cc1ccc(cc1)Cl)C[C@]13CCN(CC1)Cc1nccs1`, the growth inhibition call was “inactive”.

For `COc1cccc2c1C(=O)c1c(O)c3c(c(O)c1C2=O)CC(O)(C(=O)CO)CC3OC1CC(N)C(O)C(C)O1` (stereo unspecified) [listing 1 of 2 here], the growth inhibition call was “inactive”.

For `CNC[C@@H]1OCCCC[C@@H](C)Oc2ccc(NC(=O)Nc3ccc(C(F)(F)F)cc3)cc2C(=O)N([C@@H](C)CO)C[C@H]1C`, the growth inhibition call is “inactive”.

On to `C[C@@H]1CCCCO[C@@H](CN(C)C(=O)C2CCCCC2)[C@@H](C)CN([C@@H](C)CO)C(=O)c2cc(NS(=O)(=O)c3cccs3)ccc2O1`, for which the growth inhibition call is “inactive”.

`C=C1c2cccc(O)c2C(=O)[C@@H]2C(=O)[C@]3(O)C(=O)[C@@H](C(N)=O)C(=O)[C@@H](N(C)C)[C@@H]3[C@@H](O)[C@H]12`: the growth inhibition call is “inactive”.

For `C[C@@H]1CN([C@H](C)CO)C(=O)c2cc(NC(=O)Nc3ccc4c(c3)OCO4)ccc2O[C@@H](C)CCCCO[C@@H]1CN(C)C(=O)CCC(F)(F)F`, the growth inhibition call was “inactive”.

For `COc1cccc(NC(=O)N2C[C@H](O)COC[C@@H]3O[C@H](CC(=O)NCCCN4CCOCC4)CC[C@H]32)c1`, the growth inhibition call is “inactive”.

Consider `C[C@H]1CCCCO[C@H](CN(C)CC2CCCCC2)[C@@H](C)CN([C@@H](C)CO)C(=O)c2cc(NC(=O)Nc3cccc4ccccc34)ccc2O1`, for which the growth inhibition call is “inactive”.

With `CC(=O)OCC1=C(C(=O)[O-])N2C(=O)C(NC(=O)Cc3cccs3)C2SC1.[Na+]` (stereo unspecified), the growth inhibition call is “active”.

As for `C[C@@H]1CN([C@@H](C)CO)C(=O)c2cccc(NC(=O)Nc3ccc(C(F)(F)F)cc3)c2O[C@@H]1CN(C)C(=O)Nc1ccccc1`, the growth inhibition call was “active”.

`CCOc1ccc2ccccc2c1C(=O)NC1C(=O)N2C1SC(C)(C)C2C(=O)[O-].[Na+]` (stereo unspecified): the growth inhibition call is “active”.

Consider `CN(C)CCCNC(=O)C[C@@H]1CC[C@@H]2[C@H](COc3ccc(NC(=O)c4cccc(F)c4)cc3C(=O)N2C)O1`, for which the growth inhibition call is “inactive”.

As for `OC[C@@H]1CCCN1`, the growth inhibition call was “inactive”.

Turning to `CC(C)NC(=O)N(C)C[C@@H]1Oc2ccc(NC(=O)CCCN(C)C)cc2CC(=O)N([C@@H](C)CO)C[C@H]1C`, the growth inhibition call was “inactive”.

For the compound `C[C@H]1CN([C@@H](C)CO)C(=O)Cc2cc(NS(=O)(=O)c3ccc(F)cc3)ccc2O[C@@H]1CN(C)C(=O)Nc1cccc2ccccc12`, the growth inhibition call was “inactive”.

In the case of `CC(C)CC#Cc1ccc2c(c1)O[C@H](CN(C)C(=O)Cc1cccnc1)[C@@H](C)CN([C@H](C)CO)S2(=O)=O`, the growth inhibition call is “inactive”.

As to `Cc1ccc(S(=O)(=O)Nc2ccc3c(c2)C(=O)N([C@@H](C)CO)C[C@@H](C)[C@@H](CN(C)C(=O)Nc2ccc(F)cc2)OCCCC[C@H](C)O3)cc1`, the growth inhibition call was “inactive”.

As to `c1ccc2c(c1)ccc1cc3c(ccc4ccccc43)cc12`, the growth inhibition call is “inactive”.

Turning to `C[N+](C)(CCOc1ccccc1)Cc1ccccc1.O=C(O)c1cc2ccccc2c(Br)c1O`, the growth inhibition call is “inactive”.

With `CC(=O)Oc1ccccc1C(=O)Nc1ccccc1`, the growth inhibition call was “inactive”.

On to `C[C@H]1CN([C@@H](C)CO)S(=O)(=O)c2ccc(C#CCN(C)C)cc2O[C@@H]1CN(C)C(=O)c1ccccc1F`, for which the growth inhibition call was “inactive”.

As to `O=C(N[C@@H](c1ccc2c(c1)OCO2)c1ccccn1)C1CCN(CCOc2ccc(Cl)cc2Cl)CC1`, the growth inhibition call is “inactive”.

Consider `COC(=O)[C@H]1c2cc3c(c(O)c2[C@@H](O[C@@H]2O[C@H](C)[C@H](OC)[C@](C)(OC)[C@@H]2OC)C[C@@]1(C)O)C(=O)c1c(O)cc2c(c1C3=O)O[C@H]1O[C@@]2(C)[C@@H](O)[C@H](N(C)C)[C@@H]1O`, for which the growth inhibition call was “active”.

`Cn1cnc(CCNC(=O)C[C@@H]2CC[C@H]3[C@@H](COC[C@@H](O)CN3C(=O)Nc3ccc(C(F)(F)F)cc3)O2)c1`: the growth inhibition call is “active”.

On to `COc1ccc(NC(=O)N2CCCCN3[C@H](CN(C)C(C)=O)[C@H](c4ccc(C#Cc5ccccc5)cc4)[C@@H]3C2)cc1`, for which the growth inhibition call is “inactive”.

In the case of `C[C@@H]1CN([C@H](C)CO)C(=O)Cc2cc(NS(=O)(=O)c3ccc(Cl)cc3)ccc2O[C@@H]1CN(C)S(C)(=O)=O`, the growth inhibition call was “inactive”.

On to `C[C@@H]1CCCCO[C@@H](CN(C)C(=O)Nc2ccc(C(F)(F)F)cc2)[C@H](C)CN([C@@H](C)CO)C(=O)c2cc(NS(=O)(=O)c3cn(C)cn3)ccc2O1`, for which the growth inhibition call was “active”.

`COc1cccc2c1C(=O)c1c(O)c3c(c(O)c1C2=O)CC(O)(C(=O)CO)CC3OC1CC(N)C(O)C(C)O1` (stereo unspecified) [listing 2 of 2 here]: the growth inhibition call is “inactive”.

With `OC[C@@H]1CCCCN1`, the growth inhibition call is “inactive”.

With `CN1C(=O)c2cc(NS(C)(=O)=O)ccc2OC[C@H]2O[C@H](CC(=O)N3CCOCC3)CC[C@H]21`, the growth inhibition call was “inactive”.

As for `CO[C@@H]1CN(C)C(=O)c2cc(NC(=O)CC(F)(F)F)ccc2OC[C@H](C)N(C(=O)C2CCOCC2)C[C@@H]1C`, the growth inhibition call was “inactive”.

For `N=C(N)NCCC[C@@H](NC(=O)CC1(CC(=O)N2CCN([C@H]3c4ccccc4NC(=O)c4ccccc43)CC2)CCCC1)C(=O)NCCn1c(=O)n(-c2ccccc2)n(-c2ccccc2)c1=O`, the growth inhibition call is “active”.

Regarding `O=C(C[C@@H]1CC[C@H]2[C@@H](COC[C@H](O)CN2S(=O)(=O)c2ccccc2)O1)N[C@H]1CCN(Cc2ccccc2)C1`, the growth inhibition call was “inactive”.

Consider `C[C@H]1CN([C@@H](C)CO)C(=O)c2cc(NC(=O)NC3CCCCC3)ccc2O[C@H]1CN(C)Cc1ccc(Cl)c(Cl)c1`, for which the growth inhibition call is “inactive”.

For `CC(C)NC(=O)N(C)C[C@@H]1Oc2ccc(NS(=O)(=O)c3cccs3)cc2CC(=O)N([C@@H](C)CO)C[C@@H]1C`, the growth inhibition call is “inactive”.

As to `O=C(c1cccnc1)N1C[C@H]2[C@@H](c3ccccc31)[C@H](CO)N2C(=O)CN1CCOCC1`, the growth inhibition call is “inactive”.

Turning to `CC1CCc2c(N3CCC(O)CC3)c(F)cc3c(=O)c(C(=O)O)cn1c23` (stereo unspecified), the growth inhibition call was “inactive”.

On to `c1coc(CNc2nc[n+]3c4c2ncn4CC3)c1`, for which the growth inhibition call was “inactive”.

Take `C[C@@H]1CN([C@H](C)CO)C(=O)c2cc(NC(=O)C3CCCCC3)ccc2O[C@@H](C)CCCCO[C@@H]1CN(C)C(=O)Nc1ccccc1`: the growth inhibition call is “inactive”.

As to `COCC#Cc1ccc2c(c1)O[C@@H](CN(C)C(=O)c1ccccc1)[C@@H](C)CN([C@@H](C)CO)S2(=O)=O`, the growth inhibition call is “inactive”.

On to `Cc1noc(C)c1NC(=O)N(C)C[C@@H]1Oc2ccc(NC(=O)Nc3ccc(C(F)(F)F)cc3)cc2C(=O)N([C@H](C)CO)C[C@@H]1C`, for which the growth inhibition call is “inactive”.

On to `COc1ccc(-c2ccc3c(c2)O[C@H](CN(C)CC2CCOCC2)[C@@H](C)CN([C@H](C)CO)S3(=O)=O)cc1`, for which the growth inhibition call was “inactive”.
